# 4MU fluor = 4-MU region autofluorescence. compound autofluorescence, 340/450 nm, 4-MU equivalents; active compounds read high. max dye-equivalent concentration, M. hit rate 11% among 59,000. AID 589; in the data active = max dye-equivalent concentration above about 10 nM; inconclusive = mostly about 1.1 nM to 9.6 nM
#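 Intrinsic fluorescence at 340/450 nm (ex/em) was read after 15 min at room temperature in pH 8.0, 100 mM Tris. Each compound concentration expressed as 4-MU-equivalent concentration from a six-point 4-MU standard series on each plate.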
# HADH2 inhib = inhibitors of human HADH2 dehydrogenase; Q99714; recombinant HADH2, NADH fluorescence, beta-hydroxybutyryl-CoA; Potency, µM (doses to about 57.1 µM), without a hit: at the highest dose activity change, negative = inhibition, actives largely listed as inhibitors; AID 886; hit rate 3.4% among 73,000; note: potency is the fitted concentration of half-maximal effect; % is set by controls: 0 for no effect and ±100 for the full control effect; nearly all actives have a fitted effect of over 60% in size
# Target sequence (Q99714 whole entry, looked up, one chain of several): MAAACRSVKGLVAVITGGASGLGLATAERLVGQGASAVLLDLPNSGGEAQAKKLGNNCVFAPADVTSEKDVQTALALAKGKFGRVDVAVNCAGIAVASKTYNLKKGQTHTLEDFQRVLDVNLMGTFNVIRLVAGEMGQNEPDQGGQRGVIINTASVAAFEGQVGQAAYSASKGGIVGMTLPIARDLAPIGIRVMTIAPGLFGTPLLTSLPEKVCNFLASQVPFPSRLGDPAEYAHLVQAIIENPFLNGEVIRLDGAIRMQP
#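 20 nM HADH2 + cpd, 15 min RT; add 1 mM NAD+/90 uM beta-hydroxybutyryl-CoA; kinetic fluorescence 360/450 nm, 4 min. Tris-HCl pH 9.0, 0.01% Tween-20.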
# HSD17B inhib = blocks hydroxysteroid 17-beta dehydrogenase activity; Potency, µM (doses to about 57.1 µM), for inactives: at the top dose activity change, negative = inhibition, actives largely listed as inhibitors; recombinant HSD17B10, NADH fluorescence kinetic; Q99714; hit rate 7.6% among 75,000;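 note: the protocol describes HADH2 (HSD17B10) and not the HSD17B4 of the title; potency is the fitted concentration of half-maximal effect; % is set by controls: 0 for no effect and ±100 for the full control effect; nearly all actives have a fitted effect of over 70% in size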
#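 Enzyme plus compound, 15 min room temperature; substrate mix added (NAD+ 1 mM, beta-hydroxybutyryl-CoA 90 uM final); plates read kinetically for NADH fluorescence. HADH2 was His-tagged, E. coli-derived, 20 nM.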
# CRE Fsk mod = alters forskolin-stimulated CRE reporter signaling in CHO cells. Potency, µM (top dose mostly 38.2 µM), for the others: at the top dose activity change, negative = inhibition, actives largely listed as activators. CHO CRE-bla reporter (cAMP response element driving beta-lactamase), forskolin EC10, beta-lactamase ratio. hit rate 2.5% among 71,000; active = well fitted activation curve with a large enough effect in the signal ratio, with a control signal flat, not every such curve was filed as active; inconclusive = small, poorly fitted or top-dose-only effect, or effect the other way, or a change in a side signal; the % refers to the signal ratio; note: potency is the fitted concentration of half-maximal effect; % of control where 0% means no effect
#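 Modulation of forskolin-driven signalling is measured in CHO cells carrying a CRE-controlled beta-lactamase reporter. Cells are stimulated with EC10 NKH 477 in the presence of titrated compound for 3 h at 37 °C, then loaded with CCF4 for 2 h at room temperature.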
# AID923 = qHTS Assay for Allosteric/Competitive Inhibitors of Caspase-1: Spectroscopic Profiling in AFC Spectral Region | compound fluorescence, AFC spectral region (405/520 nm) | Potency, µM (titrated, usually from 57.5 µM), inactives show at the highest dose fluorescence increase, usual class: activators | hit rate 1.1% among 75,000 | AID 923, 2007; note: potency is the fitted concentration of half-maximal effect; 0% is about no effect
#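 Compound autofluorescence profiled at 405 nm ex/520 nm em during kinetic caspase 1 run (50 nM enzyme, 5 uM Ac-WEHD-AFC, HEPES pH 7.5, 10 mM DTT). Titration up to 57 uM; baseline from regression intercept, normalized to AFC standard curve.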
# A350 fluor = compounds fluorescent in Alexa 350 spectral region | AID 590 | hit rate 11% among 59,000 | Compound autofluorescence, 340/450 nm, Alexa 350 dye-equivalents; active compounds read high | max dye-equivalent concentration, M; in the data active = max dye-equivalent concentration above about 10 nM; inconclusive = mostly about 1.1 nM to 9.6 nM
# * marks the source's active call; other numbers are inactive results; i = inactive; u = inconclusive; x = not tested or not shown; [ ] = remark or other dose. Only some compounds are listed: those with a hit (about 14% of all), similar ones and a draw of the others. Unless noted, calls come from the whole dose curve; as a rule, active = well fitted curve in the direction sought with a large enough effect; inconclusive = small, poorly fitted or top-dose-only effect, or another doubt; inactive = no such curve, though single readings can be large; an effect the other way counts as inactive or inconclusive.
SMILES,4MU fluor,HADH2 inhib,HSD17B inhib,CRE Fsk mod,AID923,A350 fluor
COCCNC(=O)c1c(N)n(/N=C/c2cccs2)c2nc3ccccc3nc12,3.97e-08M*,x,x,x,x,4.8e-08M*
O=C(C1CCN(S(=O)(=O)c2cccc3nsnc23)CC1)N1CCc2ccccc2C1,2.64e-08M*,3.8%,-2.1%,u,-0.1%,2.62e-08M*
CCOC(=O)C1C(=O)OC2(CCOC(C)(C)C2)C1C(=O)OCC (stereo not drawn),x,4.0%,13.3%,3.9%,0.5%,x
COc1ccc(Cc2nc(-c3ccc(Br)cc3)no2)cc1,x,-7.5%,-2.6%,x,2.4%,x
CCc1ccc(S(=O)(=O)NCc2cn3ccccc3n2)s1,u,5.9%,-5.9%,u,0.1%,u
CCOC(=O)COc1cc(=O)n(CC)c2ccccc12,i,9.5%,-0.7%,14.2%,0.8%,i
COc1cc([C@@H]2Oc3cc([C@H]4Oc5cc(O)cc(O)c5C(=O)[C@H]4O)ccc3O[C@H]2CO)ccc1O,i,31.6µM*,u,-17.4%,-0.3%,i
CC1(C)Cc2c(sc3c2c(=N)n(Cc2ccco2)c(=O)n3Cc2ccccc2)CO1,2.47e-08M*,-1.8%,-17.4%,u,-0.7%,2.38e-08M*
CCOC(=O)COn1c(=O)c(-c2ccco2)[n+]([O-])c2ccccc21,2.07e-08M*,x,x,x,x,2.48e-08M*
COc1cc(C2CC(=O)c3cnc(NC(=O)COc4ccccc4)nc3C2)cc(OC)c1OC (stereo not drawn),i,0.3%,8.7%,u,2.3%,i
Cc1ccc(NC2c3ncccc3C(=O)N2c2ccccc2C)cc1C (stereo not drawn),i,u,20µM*,u,2.2%,u
CCCCn1c(SCC(=O)c2ccc3c(c2)OCCO3)nnc1-c1ccco1,i,16.4%,-9.9%,u,-2.7%,i
CCCOCCOC(=O)c1[nH]c2c(c1C)C(=O)CC(c1cc(OC)ccc1OC)C2 (stereo not drawn),x,9.2%,6.4%,2.51µM*,-5.4%,x
CCOc1cc(NC(=O)c2ccco2)c(OCC)cc1NC(=O)COc1ccccc1C,1.02e-07M*,-2.5%,-14.7%,11.3%,2.4%,8.98e-08M*
COc1ccc2c(c1)c1ncnc(N3CCN(Cc4ccc5c(c4)OCO5)CC3)c1n2C,1.45e-07M*,-1.0%,u,u,0.5%,1.65e-07M*
CC(C)N1C[C@@]23C=C[C@@H](O2)C(C(=O)OCc2ccccc2)[C@H]3C1=O (stereo partly drawn),3.43e-08M*,24.7%,1.9%,0.9%,0.4%,4.6e-08M*
CCOC(=O)CSC1=C(C#N)C(c2ccc(C)cc2)C(C(=O)OC)C(=O)N1 (stereo not drawn),i,x,x,x,x,i
N#Cc1nc(-c2ccc(Cl)cc2)oc1N1CCCCC1,1.55e-07M*,x,x,x,x,1.6e-07M*
CCOc1ccc2nc(C)cc(C(=O)O)c2c1,1.48e-07M*,15.8µM*,12.6µM*,u,0.4%,1.53e-07M*
CCn1c(=O)n(CC)c2cc(S(=O)(=O)N3CCc4ccccc43)ccc21,i,3.1%,-3.4%,20.0%,2.9%,i
S=c1[nH]c2ccc(Cl)cc2[nH]1,i,3.16µM*,-20.9%,u,-1.2%,i
CSc1nc2ccc(S(=O)(=O)NC3CCCCC3)cc2s1,x,-3.2%,-9.3%,16.6%,-0.6%,x
O=C(CCc1ccc(S(=O)(=O)N2CCOCC2)cc1)OCc1nc2ccccc2s1,i,3.8%,1.0%,-6.4%,4.1%,i
O=C(CSc1ncnc2c1oc1ccccc12)Nc1ccc2c(c1)OCCO2,i,10.2%,-13.9%,u,0.4%,i

# Screening results from PubChem.
